Experimental findings from PubChem BioAssay (EPA / NIEHS) are described below.

“And” between values parts separate entries of the source, which are not always exact repeats. Identical values can stand only once. Inconclusive results are not listed. Some compounds were tested as several samples or in several runs, with calls that do not always agree. The source made the active and inactive calls. How the source made its calls, unless noted: active means hit-call score of the fitted dose curve at least 0.9, where 1 is the maximum; inactive means score below 0.9.

A short description of test [1]: ATG_RORE_CIS: Attagene CIS-FACTORIAL HepG2 Assay for human RAR-related Orphan Receptor Element (RORE) (AID 2282959). The note with it: HepG2 Attagene cis-factorial RORE reporter, mRNA; actives raise or lower the signal. The method, boiled down: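 Transfect HepG2 with MRTUs; treat 24 h; extract RNA; RT with oligo(dT); PCR with reporter-specific primers; 6-FAM primer extension; HpaI digest 2 h at 37 C; capillary electrophoresis. Fit vs DMSO, bidirectional.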

A short description of test [2]: ATG_Sox_CIS: Attagene CIS-FACTORIAL HepG2 Assay for human SRY-box transcription factor (SOX) (AID 2282960). The settings on record: HepG2 Attagene cis-factorial SOX reporter, mRNA; actives raise or lower the signal. The method, boiled down: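 Fluorescence-labelled cDNA fragments from reporter transcripts, sized by CE, give the signal. Cells: HepG2, transiently transfected with cis-regulated reporter units. Exposure 24 h; DMSO negative control; bidirectional curve fitting.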

The target of test [3] is Transcription factor Sp1 (Homo sapiens) (UniProt P08047). Briefly: ATG_Sp1_CIS: Attagene CIS-FACTORIAL HepG2 Assay for human Specificity Protein 1 (Sp1) (AID 2282961). The settings on record: HepG2 Sp1 cis-reporter transcription, actives raise or lower the signal. Summed up: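 Chemicals are dosed onto HepG2 cells transfected with multiple cis-promoter reporter constructs, and after 24 h reporter RNA is reverse-transcribed, PCR-amplified and resolved by capillary electrophoresis for fluorescence quantitation; activity is scored up or down against DMSO.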
Sequence of Transcription factor Sp1 (Homo sapiens) (P08047 whole entry, looked up): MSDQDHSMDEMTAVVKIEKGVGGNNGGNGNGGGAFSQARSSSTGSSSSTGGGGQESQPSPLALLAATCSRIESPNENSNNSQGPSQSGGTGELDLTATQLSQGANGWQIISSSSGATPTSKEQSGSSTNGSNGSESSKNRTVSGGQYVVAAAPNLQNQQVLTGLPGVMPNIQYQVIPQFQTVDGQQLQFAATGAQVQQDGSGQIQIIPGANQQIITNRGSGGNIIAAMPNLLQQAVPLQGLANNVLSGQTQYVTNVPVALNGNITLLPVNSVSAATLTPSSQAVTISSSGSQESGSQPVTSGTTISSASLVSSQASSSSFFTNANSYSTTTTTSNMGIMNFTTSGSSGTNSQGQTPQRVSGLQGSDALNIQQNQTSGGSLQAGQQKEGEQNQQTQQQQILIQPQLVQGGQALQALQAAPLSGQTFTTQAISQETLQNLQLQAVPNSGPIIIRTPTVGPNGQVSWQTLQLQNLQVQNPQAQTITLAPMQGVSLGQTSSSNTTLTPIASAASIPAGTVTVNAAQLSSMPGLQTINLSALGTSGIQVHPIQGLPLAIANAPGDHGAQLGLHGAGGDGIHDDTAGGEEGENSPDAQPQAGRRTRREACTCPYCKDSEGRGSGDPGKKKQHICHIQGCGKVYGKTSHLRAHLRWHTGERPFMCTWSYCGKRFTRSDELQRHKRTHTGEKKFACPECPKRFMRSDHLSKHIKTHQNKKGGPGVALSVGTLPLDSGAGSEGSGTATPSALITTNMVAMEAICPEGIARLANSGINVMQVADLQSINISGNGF

Test [4] is described as follows: ATG_SREBP_CIS: Attagene CIS-FACTORIAL HepG2 Assay for human Sterol Regulatory Element Binding (SREBP) (AID 2282962). The note with it: HepG2 Attagene cis-factorial SREBP reporter, mRNA; actives raise or lower the signal. The method, boiled down:
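Endogenous SREBP activity read as cis-element-driven reporter transcript in transiently transfected HepG2, 24 h post-dosing; quantified via RT-PCR plus capillary electrophoresis of fluorescent fragments. Gain or loss of signal fitted relative to DMSO baseline.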

Test [5] has as its target Signal transducer and activator of transcription 3 (Homo sapiens) (UniProt P40763). In words: ATG_STAT3_CIS: Attagene CIS-FACTORIAL HepG2 Assay for human Signal Transducer and Activator of Transcription 3 (STAT3) (AID 2282963). The settings on record: HepG2, Attagene cis-factorial STAT3 reporter transcription; actives raise or lower the signal. Summed up: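 Readout: fluorescent reporter mRNA fragments resolved by capillary electrophoresis. Setup: HepG2 transfected with MRTUs reporting endogenous transcription-factor activity, dosed 24 h. Gain or loss of signal fitted bidirectionally against DMSO control.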

The nature of test [6]: ATG_TA_CIS: Attagene CIS-FACTORIAL HepG2 Assay for human TA Basal Promoter (AID 2282964). The settings on record: HepG2 Attagene CIS-factorial TA basal promoter reporter; actives raise or lower the signal. The method, boiled down: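 Steps: transfect HepG2 with MRTUs; dose 24 h; isolate RNA, DNase-treat, reverse-transcribe; PCR and FAM-label reporter cDNA; digest with HpaI 2h at 37 C; run capillary electrophoresis. Activity fitted both directions against DMSO.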

Test [7] is described as follows: ATG_TCF_b_cat_CIS: Attagene CIS-FACTORIAL HepG2 Assay for human T-Cell-Factor with beta-catenin (TCF/b-cat) (AID 2282965). The settings on record: HepG2 TCF/beta-catenin cis-reporter transcription, actives raise or lower the signal. Summed up: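 Cells of the HepG2 line carry transiently transfected reporter units whose promoters respond to endogenous factors. Twenty-four hours post-dosing, reporter mRNA induction is measured by fluorescent RT-PCR and capillary electrophoresis, with DMSO as baseline.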

Test [8] is described as follows: ATG_TAL_CIS: Attagene CIS-FACTORIAL HepG2 Assay for human TAL Basal Promoter (AID 2282966).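 Further: background control endpoint measuring basal TAL promoter reporter mRNA not a specific factor.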 The settings on record: HepG2 Attagene cis-factorial TAL promoter reporter; actives raise or lower the signal. The method, boiled down:
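Human hepatoma HepG2 cells, transfected with promoter-regulated reporter units, were treated 24 h. Reporter transcript levels, measured through RT-PCR and capillary electrophoresis, were fitted for gain or loss relative to DMSO.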

A short description of test [9]: ATG_TGFb_CIS: Attagene CIS-FACTORIAL HepG2 Assay for human Transforming Growth Factor (TGF) (AID 2282967). The settings on record: HepG2 Attagene CIS TGFb reporter, mRNA transcription; actives raise or lower the signal. Summed up:
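Cells were dosed for 24 hours, after which total RNA was reverse-transcribed and reporter sequences amplified, labeled and sized by capillary electrophoresis. Activity was fitted in both directions against DMSO.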

The nature of test [10]: ATG_VDRE_CIS: Attagene CIS-FACTORIAL HepG2 Assay for human Vitamin D Receptor Element (VDRE) (AID 2282968). The settings on record: HepG2 VDRE cis-reporter transcription, actives raise or lower the signal. Summed up:
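Transient MRTU transfection of HepG2, 24 h compound exposure. Readout: reporter transcripts via RT-PCR and capillary electrophoresis, fluorescence. Bidirectional fit vs DMSO.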

Test [11] addresses Estrogen receptor (Homo sapiens) (UniProt P03372). Briefly: ATG_ERa_TRANS: Attagene TRANS-FACTORIAL HepG2 Assay for human Estrogen Receptor alpha (ERa) (AID 2282970; active means hit-call score of the fitted dose curve at least 0.9, where 1 is the maximum). The note with it: HepG2 Attagene TRANS ERa GAL4 reporter, mRNA. The method, boiled down: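 Signal derives from fluorescence of labelled reporter PCR fragments separated by capillary electrophoresis. HepG2 cells transiently carrying multiple GAL4-UAS reporter units were treated 24 hours, and induction above DMSO baseline was fitted as activity.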

Test [12] addresses X-box-binding protein 1 (Homo sapiens) (UniProt P17861). Briefly: ATG_Xbp1_CIS: Attagene CIS-FACTORIAL HepG2 Assay for human X-box Binding Protein 1 (XBP1) (AID 2282972). The note with it: HepG2 XBP1 cis-element reporter, Attagene multiplex; actives raise or lower the signal. Summed up: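 Reporter transcripts were quantified by RT-PCR with fluorescent primer extension and capillary electrophoresis after 24 h chemical exposure. Cells: transiently transfected HepG2 carrying cis-regulated reporter constructs; data fitted bidirectionally relative to DMSO.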

The target in test [13] is Estrogen-related receptor gamma (Homo sapiens) (UniProt P62508). Briefly: ATG_ERRg_TRANS: Attagene TRANS-FACTORIAL HepG2 Assay for human Estrogen-Related Receptor gamma (ERRg) (AID 2282977; active means hit-call score of the fitted dose curve at least 0.9, where 1 is the maximum;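 further: hits increase reporter signal over DMSO so potencies reflect activators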). The note with it: HepG2 Attagene TRANS reporter, ERRg transactivation. Summed up:
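Readout: fluorescent reporter-mRNA fragments resolved by capillary electrophoresis after RT-PCR and HpaI cut. Cells: transiently transfected HepG2 carrying GAL4-UAS reporters driven by exogenous NR-Gal4 chimeras, dosed 24 h. Activity fitted upward relative to DMSO baseline.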

For test [14], the target named is Bile acid receptor (Homo sapiens) (UniProt Q96RI1). Briefly: ATG_FXR_TRANS: Attagene TRANS-FACTORIAL HepG2 Assay for Farnesoid X Receptor (FXR) (AID 2282979; active means hit-call score of the fitted dose curve at least 0.9, where 1 is the maximum;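 further: hits raise reporter mRNA above DMSO so AC50 marks FXR activation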). The note with it: HepG2 Attagene TRANS FXR-GAL4 reporter transcription. The method, boiled down: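 After 24 h chemical treatment of transfected HepG2 cells, GAL4-UAS reporter transcripts driven by an exogenous FXR-GAL4 fusion were measured by RT-PCR and capillary electrophoresis. Increases over DMSO were fitted.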
Sequence of Bile acid receptor (Homo sapiens) (Q96RI1 whole entry, looked up, the tested form may be a part): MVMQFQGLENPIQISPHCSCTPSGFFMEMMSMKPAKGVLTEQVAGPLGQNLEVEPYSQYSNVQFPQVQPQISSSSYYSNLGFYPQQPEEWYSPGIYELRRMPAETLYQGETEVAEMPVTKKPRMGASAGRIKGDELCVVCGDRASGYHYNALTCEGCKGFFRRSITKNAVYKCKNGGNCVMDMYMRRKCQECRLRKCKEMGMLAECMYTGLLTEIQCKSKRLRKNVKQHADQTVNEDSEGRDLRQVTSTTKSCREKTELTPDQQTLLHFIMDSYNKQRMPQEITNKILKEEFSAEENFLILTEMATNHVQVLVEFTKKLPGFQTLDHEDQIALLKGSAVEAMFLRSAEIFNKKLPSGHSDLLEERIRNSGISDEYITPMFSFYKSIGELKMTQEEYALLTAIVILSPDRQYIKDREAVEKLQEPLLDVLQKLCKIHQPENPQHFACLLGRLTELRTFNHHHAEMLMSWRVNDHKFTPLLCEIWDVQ

Test [15] can be described thus: ATG_GAL4_TRANS: Attagene TRANS-FACTORIAL HepG2 Assay for GAL4 (Internal Marker) (AID 2282976; active means hit-call score of the fitted dose curve at least 0.9, where 1 is the maximum). The settings on record: HepG2 Attagene TRANS GAL4 internal marker reporter. Summed up: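 Liver HepG2 line bearing multiplexed GAL4-UAS reporter constructs; 24 h chemical treatment. Transcripts were quantified as fluorescent fragments on capillary electrophoresis after RT-PCR and HpaI cut, with activity fitted upward from DMSO.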

The target in test [16] is Glucocorticoid receptor (Homo sapiens) (UniProt P04150). In words: ATG_GR_TRANS: Attagene TRANS-FACTORIAL HepG2 Assay for human Glucocorticoid Receptor (GR) (AID 2282978; active means hit-call score of the fitted dose curve at least 0.9, where 1 is the maximum;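 further: activators score as hits since higher reporter transcript over DMSO is fitted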). The settings on record: HepG2 Attagene TRANS GR reporter, mRNA transcription. Summed up: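 Transiently transfected HepG2 cells express chimeric NR-GAL4 proteins acting on GAL4-UAS reporter units. Compounds are applied for 24 h. mRNA induction over DMSO is measured by capillary electrophoresis.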
Sequence of Glucocorticoid receptor (Homo sapiens) (P04150 whole entry, looked up, the tested form may be a part): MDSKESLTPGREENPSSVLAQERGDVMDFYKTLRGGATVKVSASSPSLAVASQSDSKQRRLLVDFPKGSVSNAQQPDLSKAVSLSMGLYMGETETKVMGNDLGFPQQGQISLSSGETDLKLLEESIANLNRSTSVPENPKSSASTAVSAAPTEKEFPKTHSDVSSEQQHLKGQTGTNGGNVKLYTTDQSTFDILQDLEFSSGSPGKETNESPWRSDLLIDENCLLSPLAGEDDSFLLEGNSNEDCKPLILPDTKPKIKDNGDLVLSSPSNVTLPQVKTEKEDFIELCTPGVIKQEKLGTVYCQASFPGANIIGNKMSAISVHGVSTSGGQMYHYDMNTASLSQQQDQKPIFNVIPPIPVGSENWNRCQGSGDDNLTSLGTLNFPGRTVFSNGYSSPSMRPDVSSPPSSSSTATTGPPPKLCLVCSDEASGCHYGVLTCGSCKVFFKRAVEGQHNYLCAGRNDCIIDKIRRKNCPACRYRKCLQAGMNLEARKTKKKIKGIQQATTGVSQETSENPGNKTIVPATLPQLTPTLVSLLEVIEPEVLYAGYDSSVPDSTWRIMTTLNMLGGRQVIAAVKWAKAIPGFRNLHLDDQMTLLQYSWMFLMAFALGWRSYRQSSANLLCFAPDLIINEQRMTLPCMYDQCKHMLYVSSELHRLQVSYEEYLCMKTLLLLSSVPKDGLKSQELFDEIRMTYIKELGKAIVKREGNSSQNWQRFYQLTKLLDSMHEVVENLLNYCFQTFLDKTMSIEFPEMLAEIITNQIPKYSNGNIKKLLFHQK

Test [17] can be described thus: ATG_PPRE_CIS: Attagene CIS-FACTORIAL HepG2 Assay for human Peroxisome Proliferator-activated Response Element (PPRE) (AID 2282958). The note with it: HepG2 PPRE cis-element reporter, Attagene transcription factor profiling; actives raise or lower the signal. Summed up: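 DMSO served as negative control and baseline for bidirectional curve fitting. Signal came from PPRE-regulated reporter mRNA in HepG2 cells, measured 24 h post-dosing by RT-PCR, 6-FAM primer extension and capillary electrophoresis.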

A short description of test [18]: ATG_M_19_TRANS: Attagene TRANS-FACTORIAL HepG2 Assay for M19 Transcription Factor (Internal Marker) (AID 2282974; active means hit-call score of the fitted dose curve at least 0.9, where 1 is the maximum). The note with it: HepG2 Attagene TRANS-FACTORIAL M19 internal marker reporter. The method, boiled down:
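Multiplexed TRANS format: HepG2 liver cells bearing transient GAL4-UAS reporter units, chemical treatment 24 h, reporter transcripts quantified by RT-PCR plus capillary electrophoresis. DMSO defines baseline.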

Sequence of Signal transducer and activator of transcription 3 (Homo sapiens) (P40763 whole entry, looked up, the tested form may be a part): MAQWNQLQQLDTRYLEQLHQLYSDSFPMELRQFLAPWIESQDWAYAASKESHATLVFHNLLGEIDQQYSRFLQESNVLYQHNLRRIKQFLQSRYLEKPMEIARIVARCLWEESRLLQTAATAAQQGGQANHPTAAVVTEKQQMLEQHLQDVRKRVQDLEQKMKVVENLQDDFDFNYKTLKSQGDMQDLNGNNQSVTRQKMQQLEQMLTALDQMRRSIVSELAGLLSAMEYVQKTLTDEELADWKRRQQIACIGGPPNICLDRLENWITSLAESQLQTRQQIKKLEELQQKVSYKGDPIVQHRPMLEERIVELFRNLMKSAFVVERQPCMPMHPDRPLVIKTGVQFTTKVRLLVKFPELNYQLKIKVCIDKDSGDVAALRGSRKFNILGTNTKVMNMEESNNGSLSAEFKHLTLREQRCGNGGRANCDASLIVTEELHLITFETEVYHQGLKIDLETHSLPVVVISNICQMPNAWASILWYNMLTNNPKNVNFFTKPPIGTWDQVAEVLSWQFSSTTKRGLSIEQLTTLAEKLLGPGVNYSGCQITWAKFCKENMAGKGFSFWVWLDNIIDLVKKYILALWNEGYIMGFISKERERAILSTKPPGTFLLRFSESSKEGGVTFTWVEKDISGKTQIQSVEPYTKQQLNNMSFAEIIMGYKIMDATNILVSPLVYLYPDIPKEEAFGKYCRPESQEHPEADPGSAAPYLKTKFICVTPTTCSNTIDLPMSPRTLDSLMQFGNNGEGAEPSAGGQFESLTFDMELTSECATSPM
Sequence of X-box-binding protein 1 (Homo sapiens) (P17861 whole entry, looked up): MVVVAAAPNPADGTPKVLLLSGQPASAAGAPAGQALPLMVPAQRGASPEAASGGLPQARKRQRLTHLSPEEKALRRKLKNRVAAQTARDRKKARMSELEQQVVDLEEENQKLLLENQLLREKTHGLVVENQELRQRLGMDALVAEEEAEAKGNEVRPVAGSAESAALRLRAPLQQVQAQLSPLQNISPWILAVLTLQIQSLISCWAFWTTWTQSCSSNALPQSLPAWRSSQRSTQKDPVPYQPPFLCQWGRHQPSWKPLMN
Sequence of Estrogen receptor (Homo sapiens) (P03372 whole entry, looked up, the tested form may be a part): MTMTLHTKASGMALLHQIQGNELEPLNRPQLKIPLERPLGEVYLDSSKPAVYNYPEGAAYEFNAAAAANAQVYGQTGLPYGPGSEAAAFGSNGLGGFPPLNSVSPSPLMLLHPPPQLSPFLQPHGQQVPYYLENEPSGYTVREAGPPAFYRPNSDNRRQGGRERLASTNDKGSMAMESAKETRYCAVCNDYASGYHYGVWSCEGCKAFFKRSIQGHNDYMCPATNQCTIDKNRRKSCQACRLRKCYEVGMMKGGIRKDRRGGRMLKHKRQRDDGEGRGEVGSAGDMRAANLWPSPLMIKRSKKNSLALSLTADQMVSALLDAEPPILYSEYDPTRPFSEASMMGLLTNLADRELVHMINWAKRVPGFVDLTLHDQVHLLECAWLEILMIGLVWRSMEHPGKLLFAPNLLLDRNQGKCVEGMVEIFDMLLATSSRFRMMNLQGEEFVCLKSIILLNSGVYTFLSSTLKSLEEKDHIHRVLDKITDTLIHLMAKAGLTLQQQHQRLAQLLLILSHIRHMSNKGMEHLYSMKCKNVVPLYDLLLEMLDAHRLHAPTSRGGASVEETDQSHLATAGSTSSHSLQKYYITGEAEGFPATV
Sequence of Estrogen-related receptor gamma (Homo sapiens) (P62508 whole entry, looked up, the tested form may be a part): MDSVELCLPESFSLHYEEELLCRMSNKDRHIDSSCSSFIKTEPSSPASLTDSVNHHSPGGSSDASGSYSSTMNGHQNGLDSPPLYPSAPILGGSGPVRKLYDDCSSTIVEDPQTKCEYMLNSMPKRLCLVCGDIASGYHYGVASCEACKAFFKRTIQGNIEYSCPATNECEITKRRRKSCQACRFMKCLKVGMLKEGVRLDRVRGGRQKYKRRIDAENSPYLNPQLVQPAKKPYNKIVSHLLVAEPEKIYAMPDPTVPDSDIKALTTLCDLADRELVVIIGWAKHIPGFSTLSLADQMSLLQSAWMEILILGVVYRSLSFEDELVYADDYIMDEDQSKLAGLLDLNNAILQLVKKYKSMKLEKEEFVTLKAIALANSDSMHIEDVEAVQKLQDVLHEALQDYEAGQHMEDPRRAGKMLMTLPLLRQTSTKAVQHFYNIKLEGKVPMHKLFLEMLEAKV

Consider `Cc1ccc(C(C)(C)C)c(O)c1`, for which the molecule was classed as inactive in test [1], in test [5], in test [6], in test [8], in test [9] and in test [13]. In addition, the call in [14] was inactive. Further, the AC50 in test [2] was 154 µM (active); in [3], 100 µM (active); in test [4] it was 161 µM (active); in [7], 161 µM (active); in test [10] it was 151 µM (active); in [11], 6.64 µM (active). In [12], the AC50 is 139 µM (active).
For `CC(C)OC(=O)C(C)(C)Oc1ccc(C(=O)c2ccc(Cl)cc2)cc1`, the AC50 in test [1] was 27.5 µM (active); in test [6], 22.6 µM (active); in [10] it was 27.6 µM (active); in test [11] it was 27.1 µM (active); in test [14], 26.8 µM (active). Besides, the result in [2], in test [3], in test [5], in test [7], in test [8] and in test [9] was inactive. The call in test [15] and in test [16] was inactive.
`CCc1cc(C2=C(C(=O)O)N(c3ccccc3C(F)(F)F)S(=O)(=O)c3ccccc32)cc2c1OCO2`: the molecule was called inactive in [1], in [2], in test [5], in test [6], in test [8] and in test [9]. Also, the result in test [15] and in test [16] was inactive. The AC50 in [3] was 59 µM (active); in [4] it was 26.6 µM (active); in test [7] it was 122 µM (active); in test [10], 11.8 µM (active).
For the molecule `O=C1O[C@H]([C@H](O)CO)C(O)=C1O`, the molecule was called inactive in test [17], in test [1], in [2], in test [3], in [5] and in test [6]. In addition, the molecule was classed as inactive in [7], in test [8], in test [9], in [12], in test [18] and in test [15]. For the same molecule, the result in [16] was inactive.
`CC(=O)[C@@]1(O)CC[C@H]2[C@@H]3CCC4=CC(=O)CC[C@]4(C)[C@H]3CC[C@@]21C`: the molecule was classed as inactive in test [1], in test [2], in [3], in test [5], in [6] and in [7]. Further, the outcome in test [8], in [9], in test [10], in [12], in test [18] and in test [15] was inactive. Also, the call in test [16] was inactive. For the same molecule, the AC50 in test [16] is 6.26 µM (active) and 14.8 µM (active) and 1.58 µM (active).

What is called AC50 is the concentration giving half of the maximal activity seen.
